# FLuc inh – blocks purified firefly luciferase enzyme activity; purified P. pyralis luciferase, luminescence, biochemical; Potency, µM (titrated, usually from 115 µM), usual class: inhibitors; actives 2.5% (n = 76,000); AID 1347043; note: nearly all actives have a fitted effect of over 65% in size
#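 Purified P. pyralis luciferase (10nM final) in 50mM Tris acetate pH 7.5, 10mM Mg acetate, 0.01% Tween-20, 0.05% BSA with 10uM D-luciferin and 10uM ATP. Compounds titrated qHTS. Luminescence imaged on CCD.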
# NPR1 antag – human Npr1 receptor antagonism; P16066; HEK293 hNpr1 GloSensor cGMP, ANP-stimulated luminescence; Potency, µM (doses to about 46.3 µM), for the others: at the top dose activity change, negative = inhibition, actives largely listed as inhibitors; actives 1.6% (n = 76,000); AID 1347048; calls by dose curve; note: nearly all actives have a fitted effect of over 60% in size
#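 Compound pre-incubated 30 min at room temperature on GloSensor-loaded HEK293 cells stably carrying hNpr1 and the pGS-40F cGMP biosensor. Stimulation uses hNppA at 0.1 nM final; luminescence is taken at baseline and 20 min post-agonist.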
# HEK cytotox – cytotoxic compounds in HEK 293 cells | actives 6.6% (n = 94,000) | AID 1345083 | Potency, µM (highest dose often 115 µM), inactives show at the highest dose activity change, negative = cytotoxicity, actives largely listed as inhibitors | HEK 293 viability, ATP luminescence (CellTiter-Glo), 48-72 h; note: nearly all actives have a fitted effect of over 60% in size
#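 Luminescence from cellular ATP, measured with CellTiter-Glo, indicates HEK 293 viability. Cells plated at 250 cells/well are treated with compound for 48 or 72 hr at 37 degree Celsius before reagent addition.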
# 3T3 cytotox – kills NIH 3T3 cells; actives 4.3% (n = 94,000); NIH 3T3 viability, CellTiter-Glo ATP luminescence, 48-72 h; Potency, µM (series often up to 96.7 µM), inactives show at the highest dose activity change, negative = cytotoxicity, usual class: inhibitors; AID 1345082; note: nearly all actives have a fitted effect of over 55% in size
#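 Viability of NIH 3T3 cells after 48 or 72 hr compound treatment at 37 °C was assessed by CellTiter-Glo, with luminescence imaged following a 10 min room-temperature step.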
# GPT2 inhibitor – GPT2 alanine aminotransferase inhibition. Recombinant GPT2, coupled pyruvate oxidase/HRP Amplex Red fluorescence. AID 1671188. Q8TD30. actives 0.25% (n = 100,000). Potency, µM (titrated, usually from 57.7 µM), inactives show at the top dose activity change, negative = inhibition, actives largely listed as inhibitors; note: nearly all actives have a fitted effect of over 60% in size
#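 Recombinant GPT2 (10ng/uL) with 250uM a-KG and 2mM L-alanine, 30 min at room temperature, in HEPES pH 7.5 buffer. Pyruvate detected by pyruvate oxidase/HRP/Amplex Red fluorescence after 30 min in the dark; AOA (50uM) as positive control.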
# Numbers without * were called inactive; i = inactive; ? = inconclusive; nt = no result shown; ! = a repeat was not active; [ ] = another dose, or the depositor's remark. Only some compounds are listed: those with a hit (about 10% of all), similar ones and a draw of the others. Unless noted, calls come from the whole dose curve; as a rule, active = well fitted curve in the direction sought with a large enough effect; inconclusive = small, poorly fitted or top-dose-only effect, or another doubt; inactive = no such curve, though single readings can be large; an effect the other way counts as inactive or inconclusive. % is set by controls: 0 for no effect and ±100 for the full control effect; potency is the fitted concentration of half-maximal effect.
SMILES,FLuc inh,NPR1 antag,HEK cytotox,3T3 cytotox,GPT2 inhibitor
O=C(NCCc1ccc(Cl)cc1)C1CN(c2cccc(Cl)c2)C(=O)N1 (centres undefined),i,7.6%,?,35.5µM*!,i
Cc1noc(C)c1-c1cnc(Nc2ccc(F)c(Cl)c2)c2c1CCO2,14.1µM*,?,70.8µM*,?,-15.3%[88.5 µM]
Cc1ccc(CNC(=O)N2CCCN(S(=O)(=O)c3ccccc3)CCC(=O)NCC2)cc1,i,-9.8%,-6.0%,-19.3%,i
COc1cccc(C(=O)NC2CCN(c3nccc(Nc4ccccc4OC)n3)CC2)c1,nt,nt,39.8µM*,?,1.8%
CNC(=O)c1cc(-c2cccc(NC(C)=O)c2)cc2c1OCCN2Cc1cccnc1,i,-3.4%[70.6 µM],-10.4%[172 µM],44.7µM*,-3.1%[88.5 µM]
COc1ccc(C(=O)N2CCN(C(C(=O)O)c3ccc(F)cc3)CC2)cc1 (centres undefined),i,-4.1%,-1.2%,-18.5%,3.3%
Cc1ccc(CC(=O)N2CCC(c3n[nH]c(=O)n3Cc3ccc(F)cc3)CC2)cc1,i,0.0%,-5.9%,?,i
Cc1ccc(-n2[nH]c(C)c(N=Nc3cccc(-c4cccc(C(=O)O)c4)c3O)c2=O)cc1C,nt,nt,nt,nt,1.93µM*
Cc1cccc(NC(=O)Cn2c(-c3cnccn3)nc(C)c(C)c2=O)c1,i,-15.0%,-1.0%,-8.2%,1.4%
COCCCNC(=O)c1cc(C2CC2)nc2c1c(C1CCCN1)nn2-c1ccccc1 (centres undefined),nt,nt,?,?,i
COC(=O)[C@@H]1Cc2c([nH]c3ccccc23)[C@H]2C[C@@H](NCCN3CCOCC3)C[C@@H](c3ccc(F)c(F)c3)N21,i,-18.7%,?,28.2µM*,?
COc1cccc2c1ccn2CCNC(=O)C1CC(=O)N(c2n[nH]c3ccccc23)C1 (centres undefined),i,1.7%,-15.3%,-8.6%,i
COC(=O)CCNC(=O)C1c2ccccc2C(=O)N(C2CCCC2)C12CCCCC2 (centres undefined),i,-0.8%,?,?,i
CN1CCN(c2nc3c(c(=O)[nH]2)CCN(Cc2ccc(Cl)c(F)c2)CC3)CC1,i,1.1%,-6.8%,-24.4%,i
CCN1CCC(CC(=O)N2CCCC3(C=Cc4ccccc4O3)CC2)CC1 (centres undefined),i,6.1%,?,?,i[11.5 µM]
O=C(NC1CCCN(c2cc(-c3ccccc3)[nH]n2)C1)c1ccc(C(F)(F)F)cc1 (centres undefined),i,-7.4%,?,?,-12.5%
CCN(Cc1noc(C)n1)C(=O)c1coc(COc2ccc3c(c2)OCO3)n1,i,4.1%,-27.7%,-23.4%,?
CO[C@H]1C(=O)N(C(C)C)[C@H]1C1CCN(C(=O)Cn2nc(C(F)(F)F)cc2C)CC1,35.5µM*,6.4%,i,i,1.6%
COc1ccccc1Nc1ccnc(N2CCCC(C(=O)NCC(F)(F)F)C2)n1 (centres undefined),nt,nt,?,?,0.2%
COc1cccc(-c2cc(C3CCN(C(=O)Nc4ccccc4C(F)(F)F)CC3)[nH]n2)c1,i,-6.5%,22.4µM*,31.6µM*,i
COc1ccc(CN2CCNc3cc(Nc4ccccc4)ncc3C2)cc1,i,-30.3%[70.6 µM],70.8µM*,?,2.4%[88.5 µM]
CC(=O)N1CCCC2(C1)CN(C)c1ccc(C(=O)NCC3CC3)cc12 (centres undefined),i,0.7%[70.6 µM],i,?,i
COCCNC(=O)c1cc(-c2ccccc2F)cc2c1OCCN2Cc1cccnc1,i,-17.8%[70.6 µM],?,89.1µM*,2.0%[88.5 µM]
O=C(c1cc(F)ccc1F)N1CCCC(Cc2nncn2CC2CC2)C1 (centres undefined),i,-6.7%,-11.4%,-15.5%,-6.6%
O=C1COc2ccc(N3CCCC3)nc2CN1Cc1ccccc1,i,-20.4%[70.6 µM],?,?,2.0%[88.5 µM]
COc1ncccc1-c1n[nH]c2c1CC(=O)N(Cc1ccccc1)C2,i,-7.9%[70.6 µM],-19.9%[172 µM],25.1µM*,i
COCCNC(=O)c1ccc2c(c1)N(C)C(CC(=O)NCCO)CO2 (centres undefined),i,7.1%,i,i,i
